Experimental findings from PubChem BioAssay AID1224858 (National Center for Advancing Translational Sciences (NCATS), 2016) are described below.

Inconclusive results are not listed. A number with no mark means an inactive call. Activity calls are given as the source filed them. Calls come from the whole dose curve; as a rule, active = well fitted inhibition curve with a large enough effect; inconclusive = small, poorly fitted or top-dose-only effect; inactive = no such curve, though single readings can be large or run the other way.

The assay in a line: Confirmation assay for measurement of the activity of small molecule inhibitors on Zika virus induced Caspase-3 activity in human astrocytes. The note with it: ZIKV-induced caspase-3/7 luminescence, 6 h; series mostly up to 46.1 µM; activity, negative = inhibition: at the top concentration. The source says: National Center for Advancing Translational Sciences [NCATS] Johns Hopkins University School of Medicine Florida State University Assay Overview: Increase in the Caspase-3 activity indicates an activation of apoptosis cell death pathway caused by Zika virus infection in certain types of neuronal cells including human neural progenitor cells (hNPCs), astrocytes, and astrocytoma cell line (SNB-19). This cell-based caspase-3 activity assay measures the increased caspase-3 activity in the human astrocytes after a 6-hour Zika virus infection with a luminescence readout. A decrease in the luminescence signal in this assay by small molecule treatment indicates an inhibitory effect of that small molecule on the Zika virus induced caspase-3 activity that may correlate with its effect on reduction of Zika virus caused cell death.
Assay Protocol Summary: The medium for astrocytes contains AM basal medium (ScienCell, Cat.# 1801), AGS (ScienCell, Cat.# 1801), 10% FBS, and 1% Pen/Strep. A Caspase-Glo 3/7 assay kit (catalog number G8092; Promega, Madison, WI) was used to detect caspase-3 activity induced by Zika virus infection in human cells. The reagent mixture was reconstituted as described in the protocol from the manufacturer. Polystyrene tissue culture treated and PDL coated white plates were obtained from Greiner Bio-One (Monroe, NC). Cells were seeded in 384- or 1536-well assay plates and cultured at 37 C with 5% CO2 for 16 to 20 hours. The typical cell seeding density in the 1536-well plate assay is 350 cells/well in 3 ul medium for astrocytes in tissue culture treated plates. Compounds were added to cells and incubated for one hour before addition of ZIKV solution to cells (2 FFU/cell). After incubation at 37 C with 5% CO2 for 6 hours, the reagent mixture of Caspase-Glo 3/7 assay kit was added to each well, followed by incubation at room temperature for 30 minutes. The luminescence intensity of the assay plates was measured using a ViewLux plate reader (PerkinElmer). Data were normalized by using the cell-containing wells without ZIKV as a negative control (0% induction of caspase 3/7 activity) and wells containing ZIKV infected cells (Caspase-3 activity induced) as a positive control (100% induction of caspase 3 activity). The percentage inhibitions of the increased Caspase-3 activity by small molecule inhibitors were then calculated.
For the molecule `CN1CC(=O)N2C(Cc3c([nH]c4ccccc34)[C@H]2c2ccc3c(c2)OCO3)C1=O` (stereo not given in full), the “activity, negative = inhibition” value was 9.65%. The same measure, in the same setting: then `CC1(C)Cc2c(sc(NC(=S)NC(=O)c3ccccc3)c2C(=O)O)CO1`, with 11.8%. With `COc1cc2nc(N3CCN(C(=O)C4CCCO4)CC3)nc(N)c2cc1OC` (stereo not given), the Potency is 10.9 µM (active). With `Clc1ccccc1-c1nc(-c2ccncc2)no1`, the Potency is 6.15 µM (active). In the case of `CCCC(=O)OC[C@@H](OC(=O)CCC)[C@@H](OC(=O)CCC)[C@H](Cn1c2nc(=O)[nH]c(=O)c-2nc2cc(C)c(C)cc21)OC(=O)CCC`, the “activity, negative = inhibition” value is -26.4%. Turning to `O=C(/C=C/c1ccccc1)NCCO`, the “activity, negative = inhibition” value was -18.6%.

For `CC(=Cc1ccccc1)C=C1SC(=S)N(CC(=O)O)C1=O`, the Potency was 19.5 µM (active).

For the molecule `CC1=C(CO)C(=O)O[C@@H]([C@@H](C)[C@H]2CC[C@H]3[C@@H]4C[C@H]5O[C@]56[C@@H](O)C=CC(=O)[C@]6(C)[C@@H]4CC[C@]23C)C1`, the “activity, negative = inhibition” value was -6.03%. As to `C/C(=N\O)c1ccc(OCC(=O)N2CCCCC2)cc1`, the Potency was 9.75 µM (active).

For `CC(=O)Nc1ccc([C@H](C)C(=O)Nc2ncc(C(C)C)s2)cc1`, the Potency is 10.9 µM (active). Consider `COc1ccc(CC2=NN3C([C@@H](CCc4ccccc4)[C@@H](C)O)=NC(C)C3C(=O)N2)cc1OC` (stereo not given in full), for which the “activity, negative = inhibition” value was -7.76%. As for `Cc1nc(-c2ccc(OCC(C)C)c(C#N)c2)sc1C(=O)O`, the Potency was 2.18 µM (active). For `Cc1ccc2c(n1)Oc1ccc(C(C)C(=O)OCC(=O)N(C)C)cc1C2` (stereo not given), the Potency is 19.5 µM (active). For `Cc1c(C(=O)O)c(O)cc2c1C(=O)c1c(O)c([C@@H]3O[C@H](CO)[C@@H](O)[C@H](O)[C@H]3O)c(O)c(O)c1C2=O`, the “activity, negative = inhibition” value is -21.7%. Turning to `Cc1ccc(C(=O)c2ccc(CC(=O)O)n2C)cc1`, the “activity, negative = inhibition” value was -0.261%. As for `O=C(O)c1cccc(-c2noc(-c3ccccc3F)n2)c1`, the Potency is 3.88 µM (active).

For the molecule `CN(C)CCCSc1ccccc1NC(=O)/C=C/c1ccccc1`, the Potency was 13.8 µM (active). Still for that read-out and setting: then `CC(C)(C)COc1ccc(-n2cc(C(=O)O)cn2)cc1C#N`, with 7.08 µM (active).

In the case of `COc1cccc(-c2ccc(NC(=O)C3=C(C(=O)O)CCC3)c(F)c2)c1`, the Potency was 2.45 µM (active).

On to `O=C1c2ccccc2-[n+]2ccc3c([nH]c4ccccc43)c21`, for which the Potency was 7.74 µM (active). For `O=C(/C=C/c1ccc(O)cc1)c1ccc(O)cc1O`, the Potency was 2.75 µM (active). `Cc1ccc(O)c(N=Nc2ccccc2)n1`: the Potency is 1.73 µM (active). As to `Nc1cc(C(F)(F)F)ccc1S`, the “activity, negative = inhibition” value is -8.2%. Regarding `c1ccc(CCNc2nc(-c3ccccc3)cs2)cc1`, the Potency was 10.9 µM (active). Regarding `C[C@@H]1CCN(C(=O)CC#N)C[C@H]1N(C)c1ncnc2[nH]ccc12`, the “activity, negative = inhibition” value is -16.5%. In the case of `O=c1oc2cc(O)ccc2s1`, the “activity, negative = inhibition” value is -9.23%. As for `CCOCCOC(=O)/C=C/c1ccc(OC)cc1`, the “activity, negative = inhibition” value was -28.8%. As to `C[C@H](NC(=O)C(=O)Nc1ccccc1C(C)(C)C)C(=O)N[C@@H](CC(=O)O)C(=O)COc1c(F)c(F)cc(F)c1F`, the Potency is 0.245 µM (active). Take `CN(C)c1cc(NC(=O)CNC(C)(C)C)c(O)c2c1C[C@@H]1C[C@H]3[C@H](N(C)C)C(=O)C(C(N)=O)=C(O)[C@@]3(O)C(=O)C1=C2O`: the “activity, negative = inhibition” value was -3.13%. With `CCCCCCOc1ccccc1C(N)=O`, the “activity, negative = inhibition” value is -10.9%.

Consider `CCCCCNC(=O)N1CCC(CN(Cc2ccc(Cl)cc2)Cc2ccc([N+](=O)[O-])s2)C1` (stereo not given), for which the “activity, negative = inhibition” value is 17.4%.

As for `CC=CC[C@@H](C)C(=O)[C@H]1C(=O)N[C@@H](C(C)C)C(=O)N(C)CC(=O)N(C)[C@@H](CC(C)C)C(=O)N[C@@H](C(C)C)C(=O)N(C)[C@@H](CC(C)C)C(=O)N[C@@H](C)C(=O)N[C@H](C)C(=O)N(C)[C@@H](CC(C)C)C(=O)N(C)[C@@H](CC(C)C)C(=O)N(C)[C@@H](C(C)C)C(=O)N1C`, the “activity, negative = inhibition” value is 3.51%. On to `COc1ccc(NC(=O)/C=C/c2ccc(Cl)cc2)cc1`, for which the Potency is 3.88 µM (active).

For `Cc1cccc(C#Cc2ccccc2)n1`, the Potency is 6.15 µM (active). As for `CC[C@@]1(O)C[C@H](O[C@H]2C[C@H](N(C)C)[C@H](O[C@H]3C[C@H](O)[C@H](O[C@H]4CCC(=O)[C@H](C)O4)[C@H](C)O3)[C@H](C)O2)c2c(cc3c(c2O)C(=O)c2c(O)cccc2C3=O)[C@@H]1C(=O)OC`, the “activity, negative = inhibition” value was 10.1%. With `CC(C)OC(=O)CCCC=CC[C@@H]1[C@H](C=C[C@@H](O)COc2cccc(C(F)(F)F)c2)[C@H](O)C[C@@H]1O`, the “activity, negative = inhibition” value is 38.6%.

On to `CN(C)c1ccc(/C=C2\C(=O)Nc3ccccc32)cc1`, for which the Potency was 8.69 µM (active). Still for that read-out and setting: then `CC(=O)Oc1cccc2c1C(=O)c1c(OC(C)=O)cc(C(=O)O)cc1C2=O`, with 15.5 µM (active). Take `O=C(O)c1ccccc1Nc1cccc(C(F)(F)F)c1`: the Potency was 6.9 µM (active). For the molecule `O=C(O)CCC(=O)c1ccc(-c2ccccc2)cc1`, the Potency was 19.5 µM (active).
